Experimental findings from PubChem BioAssay are described below.

A number with no mark means an inactive call. The rule behind the calls is not given here.

The target of this experiment is Pantothenate synthetase (Mycobacterium tuberculosis (strain ATCC 25618 / H37Rv)) (UniProt P9WIL5). The experiment in a line: Coupled enzyme confirmation of inhibitors against recombinant Mtb PanC (AID 375).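 Note: 0% = full reaction with vehicle and 100% = no enzyme background.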 As to conditions: coupled enzyme assay; at 10 µM, hits give high values.
Sequence of Pantothenate synthetase (Mycobacterium tuberculosis (strain ATCC 25618 / H37Rv)) (P9WIL5 whole entry, looked up): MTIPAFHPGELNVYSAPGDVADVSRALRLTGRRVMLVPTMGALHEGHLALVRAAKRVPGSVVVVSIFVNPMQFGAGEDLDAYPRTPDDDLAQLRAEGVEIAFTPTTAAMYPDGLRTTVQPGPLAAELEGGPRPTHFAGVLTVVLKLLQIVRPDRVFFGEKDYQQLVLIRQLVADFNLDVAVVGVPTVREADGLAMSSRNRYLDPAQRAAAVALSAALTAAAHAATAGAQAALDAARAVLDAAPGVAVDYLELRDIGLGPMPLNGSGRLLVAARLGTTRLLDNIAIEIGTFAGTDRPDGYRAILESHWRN
As for `O=C(NC1CC2CCC1C2)C1COc2ccccc2O1` (stereo not given), the inhibition (usually the percentage by which the read-out fell short of the control) was 0%. On to `O=C1C(Cl)=C(N2CCCCC2)C(=O)N1c1ccccc1Cl`, for which the inhibition was 7%.

With `COc1ccc(-c2cn3c(C)c(C(=O)Nc4cc(NC(C)=O)ccc4OC)sc3n2)cc1`, the inhibition was 4%. With `O=C(Nc1ccc2c(c1)OCO2)c1cncc(Br)c1` the figure was 8%; with `O=c1[nH]c(SCc2ccccc2Cl)nc2c1CCCC2`, 0%. With `c1ccc(-c2cc(N3CCCCC3)ncn2)cc1` the figure was 0%. The same measure for `Cn1c(C(=O)N2CCN(C(=O)c3ccco3)CC2)cc2c(=O)n3ccccc3nc21`: 9%.

In the case of `CCCC(=O)Nc1cnc(NC(=O)c2cccc(F)c2)cc1C`, the inhibition was 0%. For the compound `COc1ccc(C(=O)N2CCCc3ccccc32)cc1`, the inhibition was 0%.

Regarding `CC1(C)Cc2nc3oc4c(N(CCO)Cc5ccccc5)ncnc4c3cc2CO1`, the inhibition was 0%. With `O=C(c1c(Cl)nc2sccn12)N(C(=O)c1c(Cl)nc2sccn12)c1ccc(Cl)cn1` the figure was 0%; with `CCN(Cc1nc2cc(OC)c(OC)cc2c(=O)[nH]1)C(=O)c1ccc(S(=O)(=O)N(C)C)cc1`, 0%. With `CCCCN(CCCC)C(=O)CN(C)S(=O)(=O)c1ccc2c(c1)n(C)c(=O)c(=O)n2C` the figure was 5%. The same measure for `CCCn1c(-c2ccc(F)cc2)cnc1SCC(=O)O`: 0%; for `COc1ccc(C2C(C(=O)c3sc(C)nc3C)=C(O)C(=O)N2CCN2CCOCC2)cc1` (stereo not given): 0%; for `COc1ccc(C(=O)c2ccc(OC)c(N)c2)cc1N`: 0%.

For the compound `Cc1cccc(NC(=O)c2ccc3ccccc3n2)n1`, the inhibition was 0%. With `CC(C)Oc1ccc(C2C(C(=O)c3ccco3)=C(O)C(=O)N2CCCN(C)C)cc1` (stereo not given) the figure was 0%; with `Cc1ccc(C(=O)CSc2n[nH]c(-c3ccco3)n2)cc1C`, 1%.

As for `O=C(NCc1ccccc1)C1CCN(S(=O)(=O)c2cccc3cccnc23)CC1`, the inhibition was 0%. With `Cc1cc(C)cc(Nc2ncc3c(n2)CC(c2ccco2)CC3=O)c1` (stereo not given) the figure was 3%.

Regarding `O=C(Nc1cccc2ccccc12)c1cnccn1`, the inhibition was 0%.

With `CCN(c1ccc(OC)cc1)S(=O)(=O)c1ccc2c(c1)CCN2C(=O)CCC(=O)O`, the inhibition is 0%.

For `CCCN1CCN(CCCNC(=O)C2CCCN(c3nc4ccc(OCC)cc4s3)C2)CC1` (stereo not given), the inhibition was 1%.

Regarding `O=C(CSc1nnc(Cc2cc(=O)[nH]c(=O)[nH]2)n1-c1ccccc1)NCC1CCCO1` (stereo not given), the inhibition is 0%.

Consider `CCOc1ccc(N(C)S(=O)(=O)c2ccc3[nH]cc(C(=O)NCC4CCCO4)c(=O)c3c2)cc1` (stereo not given), for which the inhibition is 0%. Regarding `Cc1ccc(N2CCN(c3ccc(C)cc3)C(CC(=O)O)C2=O)cc1` (stereo not given), the inhibition is 7%. With `CC1CCN(c2nc3c(c(=O)n(C)c(=O)n3C)n2Cc2ccccc2)CC1` the figure was 0%. In the case of `O=C(Cn1nnc2ccccc2c1=O)NC1CCCc2ccccc21` (stereo not given), the inhibition is 5%. Consider `COc1ccc(-c2nnc3sc(C(C)N4C(=O)c5ccccc5C4=O)nn23)cc1` (stereo not given), for which the inhibition is 0%. The same measure for `CCOc1ccc(C2CC(c3cccc(C)c3)n3ncnc3N2)cc1` (stereo not given): 0%; for `O=S(=O)(NCCSc1ccccc1)c1cccs1`: 0%; for `COc1ccc(-c2ccc(-c3nnn(CC(C)=O)n3)cc2)cc1`: 2%. With `CC(C)Cn1c(N)c(C(=O)NCc2cccs2)c2nc3ccccc3nc21` the figure was 1%. With `CCN(C(=O)c1cc2cc3ccc(C)cc3nc2o1)c1ccc(OC)cc1` the figure was 6%.

Consider `COc1ccc(N2CCN(C(=O)CN3C(=O)C4CC=CCC4C3=O)CC2)cc1` (stereo not given), for which the inhibition is 0%. With `NC(=O)c1cccc2c1C(=O)N(C1CCCCC1)C2` the figure was 0%. The same measure for `CCn1nc(CC(=O)Nc2nnc(CC(=O)N3CCCCC3)s2)c2ccccc2c1=O`: 0%; for `COc1cc(CC(=O)Oc2ccc3c(c2)OCO3)cc(OC)c1OC`: 0%. The same measure for `COc1ccc(-c2nnc(SCc3nnc(-c4ccc(Cl)cc4)o3)n2-c2ccccc2)cc1`: 0%.
